From the supplement of paper PMC9433436
± gives the standard deviation of the averaged measurements. Over roughly 4,100 sequences, “relative kcat/Km (krel) vs genomic leader AAAGAU” has its median near 1.7; the highest 2% begin near 6.5. This excerpt belongs to a sample that is enriched for the highest values.

Target: T1, E. coli RNase P holoenzyme (M1 P RNA + rnpA protein) (UniProt P0A7Y8)
T1 sequence: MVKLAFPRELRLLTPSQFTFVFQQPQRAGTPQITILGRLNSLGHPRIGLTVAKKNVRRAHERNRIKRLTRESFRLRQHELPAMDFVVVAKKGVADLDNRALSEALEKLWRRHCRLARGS
Assay: relative kcat/Km (krel) vs genomic leader AAAGAU (relative (reference leader = 1)); higher = faster RNase P cleavage
Description: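 HTS-Kin: a pool of ptRNA-Met (21C construct) with all 4096 combinations of 5' leader nucleotides N(-6) to N(-1) was processed in vitro by E. coli RNase P (P RNA + rnpA/C5 protein) under multiple-turnover conditions at 37 C, pH 8, 17.5 mM MgCl2. Residual substrate was Illumina-sequenced at several fractions reacted, and relative kcat/Km (krel) was computed by internal competition kinetics, calibrated to the genomic leader (AAAGAU = 1). The listed hexamer is the varied N(-6)..N(-1) leader (DNA letters), and it sits between a fixed 5' stem-loop flank (GCAUGCACGAAAGUGCGUGCUAUGAA) and the mature tRNA-Met starting GGCUACGUAGCUCAGUUGG. Two technical replicates are averaged.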

[1] = fraction of substrate reacted: ~9-10% (9.79% repeat 1, 9.1% repeat 2)
[2] = fraction of substrate reacted: ~13-16% (15.68% repeat 1, 13.17% repeat 2)
[3] = fraction of substrate reacted: ~26-29% (28.66% repeat 1, 26.4% repeat 2)

| Sequence | relative kcat/Km [1] | relative kcat/Km [2] | relative kcat/Km [3] |
| --- | --- | --- | --- |
| TATTCC | 2.05 ± 0.31 | 2.87 ± 0.33 | 3.57 ± 1.4 |
| CACAGA | 3.95 ± 0.46 | 4.77 ± 2 | 7.2 ± 2.4 |
| GACTAT | 4.87 ± 2 | 5.68 ± 1.6 | 8.33 ± 3.5 |
| GCCAGA | 2.6 ± 2 | 2.26 ± 0.32 | 5.56 ± 1.6 |
| CGGATT | – | – | 0.799 ± 0.34 |
| CTGACC | – | 0.599 ± 0.52 | 1.2 ± 0.63 |
| GCCTAA | 2.35 ± 0.18 | 3.94 ± 0.16 | 7.08 ± 2.8 |
| TACAGC | 3.82 ± 2 | 4.94 ± 0.45 | 6.84 ± 2.6 |
| TTGAGC | 1.16 ± 0.28 | 1.24 ± 0.71 | 1.47 ± 0.22 |
| AGCTTT | 2.79 ± 1.2 | 2.71 ± 0.49 | 4.09 ± 1.6 |
| GCCTGC | 2.23 ± 0.7 | 3.39 ± 0.37 | 4.68 ± 2.1 |
| CTCGAG | 1.8 ± 0.06 | 1.72 ± 1.4 | 3.97 ± 1.3 |
| GTAGCC | 1.99 ± 0.12 | 1.48 ± 0.66 | 2.13 ± 0.51 |
| CAGAGT | – | – | 0.537 ± 0.3 |
| GCTGAT | 1.1 ± 0.57 | 1.1 ± 0.49 | 0.636 ± 0.14 |
| CACTTT | 3.33 ± 1.1 | 4.55 ± 0.76 | 6.22 ± 2.4 |
| AGTCAT | 3.31 ± 1.6 | 5 ± 1.1 | 6.79 ± 3.2 |
| GCGCAT | 1.99 ± 0.76 | 2.09 ± 1.1 | 3.07 ± 1.8 |
| CCTCAC | 2.54 ± 0.75 | 3.07 ± 0.55 | 4.22 ± 1.2 |
| GTCACG | – | 1.84 ± 0.86 | 3.97 ± 0.54 |
| CCGCCT | 1.45 ± 0.15 | – | 1.54 ± 0.38 |
| CTCTAC | 4.76 ± 1.6 | 6.63 ± 1.3 | 8.97 ± 3.6 |
| CGCTAG | 2.34 ± 1.3 | 2.43 ± 1 | 3.4 ± 0.31 |
| TCCATG | – | 1.42 ± 0.26 | 3.46 ± 0.3 |
| AAGTAA | 2.99 ± 1.7 | 3.36 ± 0.17 | 4.47 ± 1.6 |
| TTCACT | 4.07 ± 1.2 | 5.27 ± 1.4 | 7.57 ± 3.1 |

| Sequence | relative kcat/Km [1] | relative kcat/Km [2] | relative kcat/Km [3] |
| --- | --- | --- | --- |
| CACAAT | 3.85 ± 1.2 | 4.61 ± 0.51 | 6.78 ± 2.9 |
| TTTTAG | 3.3 ± 2.5 | 2.5 ± 0.78 | 4.51 ± 1.2 |
| CGATAT | 3.51 ± 0.4 | 5.17 ± 2.6 | 6.68 ± 3 |
| TACTCT | 3.83 ± 0.27 | 4.7 ± 0.86 | 7.13 ± 3.3 |
| CTCAAG | 2.69 ± 2 | 2.93 ± 1.3 | 4.67 ± 1.1 |
| GTCTAG | 3.54 ± 2.5 | 3.25 ± 0.17 | 5.81 ± 1.6 |
| GACTTC | 3.65 ± 0.53 | 4.38 ± 2.1 | 6.22 ± 3.3 |
| AGCTGG | – | 0.38 ± 0.056 | 0.572 ± 0.15 |
| GTCGTA | 2.55 ± 1.1 | 2.7 ± 0.23 | 3.88 ± 0.79 |
| GCCAAG | 0.818 ± 0.62 | 0.757 ± 0.36 | 2.63 ± 0.93 |
| CGTTGT | 0.465 ± 0.32 | – | 1.21 ± 0.9 |
| CGCGAA | 2.89 ± 0.49 | 3.39 ± 1.2 | 4.94 ± 1.5 |
| ACCGGC | 1.08 ± 0.83 | – | – |
| TGCTCC | 2.19 ± 0.87 | 2.31 ± 0.43 | 2.87 ± 0.78 |
| TTATCT | 2.77 ± 0.45 | 3.58 ± 0.95 | 5.02 ± 2.2 |
| GGCGGT | – | – | 1.38 ± 0.92 |
| GAAGAT | 1.93 ± 1.7 | 1.36 ± 0.085 | 1.34 ± 0.35 |
| GTTATG | – | 1.56 ± 0.24 | 3.32 ± 0.7 |
| GACGAA | 3.75 ± 1.5 | 6.07 ± 1.1 | 8.11 ± 2.6 |
| GCCCTC | 1.81 ± 0.28 | 2.28 ± 1.4 | 3.98 ± 1.6 |
| CGACAT | 3.05 ± 0.3 | 3.54 ± 1.1 | 4.82 ± 1.8 |
| TGCTAG | 1.97 ± 1.5 | 1.376 ± 0.0054 | 2.44 ± 0.12 |
| TCGTCA | 2.78 ± 1.8 | 2.51 ± 0.12 | 3.63 ± 1.3 |
| TTCATT | 4.9 ± 1.8 | 6.77 ± 1.4 | 9.68 ± 4.2 |
| GCTATC | 1.45 ± 0.98 | 0.842 ± 0.77 | 1.645 ± 0.013 |
| GAAGGC | 1.24 ± 0.64 | – | – |

| Sequence | relative kcat/Km [1] | relative kcat/Km [2] | relative kcat/Km [3] |
| --- | --- | --- | --- |
| TGCGCA | 2 ± 0.91 | 1.69 ± 0.53 | 2.46 ± 0.77 |
| TAGTAT | 3.26 ± 0.97 | 4.14 ± 0.84 | 6.5 ± 3.2 |
| ACCCGC | 3.03 ± 1.8 | 3.51 ± 0.3 | 4.87 ± 1.5 |
| TCCTAG | 2.56 ± 0.72 | 3.4 ± 0.46 | 6.01 ± 2.7 |
| GTCCGG | – | – | 1.17 ± 0.26 |
| CATTAG | 2.22 ± 1.2 | 2.26 ± 0.59 | 4.08 ± 1.1 |
| GACAGA | 3.09 ± 0.71 | 4.59 ± 1.2 | 6.53 ± 2.4 |
| TACGTT | 1.82 ± 0.88 | 1.95 ± 0.067 | 2.61 ± 1 |
| TGGACT | 1.76 ± 0.67 | 0.899 ± 0.057 | 0.76 ± 0.046 |
| TACAAA | 3.89 ± 1.8 | 5.2 ± 0.41 | 7.71 ± 3 |
| GATACC | – | 1.49 ± 0.64 | 1.67 ± 0.033 |
| ACGCTA | 1.05 ± 0.29 | 0.572 ± 0.17 | 1.74 ± 0.51 |
| CGCGTA | 2.07 ± 0.78 | 1.48 ± 0.56 | 2.18 ± 0.99 |
| ACTGTC | 1.77 ± 1.3 | 0.935 ± 0.31 | 1.12 ± 0.25 |
| TTGAGA | 2.45 ± 0.5 | 2.31 ± 0.38 | 3.09 ± 0.91 |
| GGATGC | 1.44 ± 0.27 | 1.71 ± 0.79 | 2.74 ± 1 |
| CCGTAC | 3.58 ± 1 | 4.22 ± 0.54 | 5.69 ± 2.3 |
| TGTTGA | 2.15 ± 0.44 | 3.32 ± 1.3 | 5.59 ± 2.1 |
| AAGGGT | – | – | 0.872 ± 0.84 |
| CCTTTC | 2.13 ± 0.9 | 2.39 ± 0.27 | 3.08 ± 0.83 |
| CAAAGC | 1.07 ± 0.26 | 1.12 ± 1.1 | 1.94 ± 1.2 |
| AACTCC | 3 ± 2.2 | 3.3 ± 0.49 | 4.38 ± 1.3 |
| GCAATT | – | 0.851 ± 0.064 | 1.21 ± 0.26 |
| AAATCA | 1.55 ± 0.36 | 1.42 ± 0.17 | 1.8 ± 0.46 |
| TCTTCA | 2.36 ± 1.3 | 1.88 ± 0.27 | 2.49 ± 0.68 |
| ACGTTG | – | – | 1.56 ± 0.44 |

| Sequence | relative kcat/Km [1] | relative kcat/Km [2] | relative kcat/Km [3] |
| --- | --- | --- | --- |
| ATCGCC | 4.35 ± 0.56 | 5.34 ± 2 | 7.69 ± 3 |
| GTCACC | 3.43 ± 0.98 | 4.83 ± 0.44 | 6.98 ± 2.7 |
| TCCGAC | 3.47 ± 0.1 | 4.91 ± 1.2 | 7.68 ± 3 |
| AGAAAA | 3.05 ± 0.94 | 2.65 ± 0.37 | 3.92 ± 1.1 |
| GTCTGT | – | – | 2.58 ± 2 |
| GACTCA | 3.33 ± 1.5 | 4.56 ± 0.1 | 5.69 ± 2.1 |
| GATTAT | 3.36 ± 0.24 | 4.67 ± 0.86 | 7.25 ± 3.7 |
| CTCCCT | 3 ± 0.57 | 3.57 ± 0.86 | 4.86 ± 2.1 |
| AGAAAC | 3.18 ± 0.43 | 2.7 ± 0.75 | 3.84 ± 1.5 |
| GATAAC | 2.1 ± 0.44 | 2.81 ± 0.13 | 3.66 ± 1 |
| CACTGC | 3.89 ± 1.6 | 4.53 ± 1.3 | 6.06 ± 1.9 |
| TTCAGC | 5.19 ± 1.6 | 6.48 ± 1.2 | 9.03 ± 3.9 |
| TTCCCA | 2.74 ± 1.8 | 4.27 ± 0.3 | 4.97 ± 1.5 |
| GTCTTG | 2.05 ± 1.9 | 1.96 ± 0.21 | 3.58 ± 0.69 |
| AACTGT | 0.625 ± 0.14 | 0.97 ± 0.59 | 0.608 ± 0.51 |
| TCATCG | 1.66 ± 1.1 | 0.943 ± 0.074 | 1.96 ± 0.15 |
| GACTAA | 4.15 ± 1.9 | 5.64 ± 1.3 | 8.21 ± 3.3 |
| CTCAGG | 1.96 ± 1.2 | 1.21 ± 0.29 | 2.45 ± 0.18 |
| CAACAG | – | – | 1 ± 0.52 |
| ATTCAT | 2.95 ± 1.6 | 3.71 ± 0.32 | 5.56 ± 2.2 |
| TCGTAC | 4.21 ± 1.1 | 5.11 ± 1.9 | 7.91 ± 3.5 |
| TTTGCT | 0.76 ± 0.28 | 0.721 ± 0.56 | 0.983 ± 0.097 |
| ATACGT | 0.722 ± 0.057 | 1.92 ± 1.6 | – |
| TCTCAT | 3.52 ± 0.79 | 4.87 ± 1.2 | 6.39 ± 2.9 |
| GTCAGG | 0.667 ± 0.23 | 1.03 ± 0.2 | 2.57 ± 1.1 |
| CTCTTG | 2.31 ± 1.9 | 1.64 ± 0.35 | 3.11 ± 0.5 |
